According to article PMC4336329 (PLoS ONE, 2015):
About 14,000 (4.5%) of roughly 310,000 compounds showed an effect of 50% or more. The effect is printed as a negative number. What follows is part of a selection rich in strong results, with near analogues and random picks from the rest.

Target: human ether-à-go-go-related gene (hERG) potassium channel (human, UniProt Q12809)
Experiment: primary screen, population patch clamp on CHO cells stably expressing hERG; higher = less effect of the substance
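Also: peak tail current of the secondary pulse compared with the same well before compound.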

Chain of human ether-à-go-go-related gene (hERG) potassium channel (Q12809 whole entry, looked up): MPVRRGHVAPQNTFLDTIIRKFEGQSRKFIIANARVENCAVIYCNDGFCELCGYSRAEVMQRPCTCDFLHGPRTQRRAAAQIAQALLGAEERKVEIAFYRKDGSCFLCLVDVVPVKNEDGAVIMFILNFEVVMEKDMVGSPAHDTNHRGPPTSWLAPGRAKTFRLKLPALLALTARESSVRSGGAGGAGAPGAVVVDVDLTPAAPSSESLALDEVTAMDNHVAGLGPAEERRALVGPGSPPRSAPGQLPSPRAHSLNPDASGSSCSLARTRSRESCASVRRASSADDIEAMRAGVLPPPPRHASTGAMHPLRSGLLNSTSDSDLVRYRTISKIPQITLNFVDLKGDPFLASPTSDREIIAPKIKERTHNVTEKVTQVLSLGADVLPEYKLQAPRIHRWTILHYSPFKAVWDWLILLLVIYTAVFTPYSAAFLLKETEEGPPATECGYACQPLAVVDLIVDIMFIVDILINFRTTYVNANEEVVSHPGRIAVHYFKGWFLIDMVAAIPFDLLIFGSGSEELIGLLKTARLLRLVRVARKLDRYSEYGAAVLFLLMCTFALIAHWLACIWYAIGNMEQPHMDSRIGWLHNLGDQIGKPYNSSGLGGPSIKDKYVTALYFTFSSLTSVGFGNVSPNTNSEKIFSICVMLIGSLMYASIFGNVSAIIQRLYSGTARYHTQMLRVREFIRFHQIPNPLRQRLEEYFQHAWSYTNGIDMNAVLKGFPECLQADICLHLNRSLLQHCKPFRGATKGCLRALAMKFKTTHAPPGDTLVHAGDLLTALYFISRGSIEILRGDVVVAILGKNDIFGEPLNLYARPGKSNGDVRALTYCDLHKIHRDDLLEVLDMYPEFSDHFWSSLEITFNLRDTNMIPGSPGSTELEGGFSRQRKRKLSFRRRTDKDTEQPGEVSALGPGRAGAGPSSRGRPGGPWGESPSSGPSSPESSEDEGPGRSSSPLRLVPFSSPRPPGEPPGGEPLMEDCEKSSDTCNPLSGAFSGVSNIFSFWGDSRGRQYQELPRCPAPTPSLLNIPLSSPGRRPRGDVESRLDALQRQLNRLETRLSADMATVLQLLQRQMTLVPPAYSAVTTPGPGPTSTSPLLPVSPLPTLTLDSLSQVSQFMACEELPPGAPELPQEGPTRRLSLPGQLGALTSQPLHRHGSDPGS

| SMILES | hERG current change (%, negative = inhibition) at 10uM |
| --- | --- |
| Cc1nc(-c2ccc(NC(=O)c3ccc(Br)o3)cc2)cs1 | 4.44% |
| COc1ccc(N(C(C)C(=O)N/N=C/c2ccc(OC)c(OC)c2)S(C)(=O)=O)cc1 (stereo not drawn) | 5.24% |
| CC(CSc1nnnn1-c1ccccc1)Cn1c(N2CCN(C)CC2)nc2c1c(=O)[nH]c(=O)n2C (stereo not drawn) | -43.6% |
| C[n+]1cn(Cc2cc(Cl)ccc2OC(F)F)c2ccccc21.[Br-] | 2.96% |
| Oc1ccc(/C=N/N(Cc2ccccc2)c2ccccc2)cc1 | 35.8% |
| CN(CC(=O)Nc1ccc2c(c1)OCO2)S(=O)(=O)c1cccs1 | -26.9% |
| COc1cc(NC(=O)CSc2nc(=O)n(CCN3CCOCC3)c3c2CCC3)cc(OC)c1 | -41.9% |
| O=C(COC(=O)c1c(F)cccc1Cl)NC(=O)Nc1ccc2c(c1)OCCO2 | 12.4% |
| COc1ccc(S(=O)(=O)N2CCN(c3ccccc3OC)CC2)cc1OC | -2.71% |
| CC(CNCc1ccc2c(c1)OCO2)NCc1ccc2c(c1)OCO2 (stereo not drawn) | -54.5% |
| COCCn1c(SCC(=O)Nc2cc(C)on2)nnc1-c1ccco1 | -4.67% |
| CC(C)(C)NC(=O)C(c1ccco1)N(C(=O)c1csnn1)c1ccccc1 (stereo not drawn) | -4.55% |
| CN(C)CCc1nn[nH]n1 | -0.456% |
| Cn1cc(S(=O)(=O)N2CCOCC2)cc1C(=O)Nc1ccc(Cl)cc1 | -51% |
| Cc1cc(N2C(=O)C(O)=C(C(=O)c3cccs3)C2c2cccc(Br)c2)no1 (stereo not drawn) | 6.05% |
| CCN(C(=O)C(C)OC(=O)CCCNC(=O)c1ccc(Cl)cc1)c1ccccc1 (stereo not drawn) | -25.1% |
| Cc1c(C(c2cccc([N+](=O)[O-])c2O)c2c(C)n(C)n(-c3ccccc3)c2=O)c(=O)n(-c2ccccc2)n1C | -2.28% |
| Cc1ccc(C)c(C(=O)CC2(O)C(=O)N(C)c3ccccc32)c1 (stereo not drawn) | 8.85% |
| CN1C2CCC1CC(OC(=O)c1ccc([N+](=O)[O-])cc1)C2 (stereo not drawn) | -67.9% |
| CCOc1ccc(-c2cc(C)[n+](CCN3CCOCC3)c(-c3ccc(OCC)cc3)c2)cc1.[O-][Cl+3]([O-])([O-])[O-] | -41.4% |
| Oc1ccc(C=NCCc2ccccc2)cc1 | 10.2% |
| Cc1cc(NCCCN2CCOCC2)n2nc(C)c(-c3ccccc3)c2n1 | -14.6% |
| Cc1cc(C)c(OCCOCCN2CCN(C)CC2)c(Cl)c1.O=C(O)C(=O)O | -5.21% |

| SMILES | hERG current change (%, negative = inhibition) at 10uM |
| --- | --- |
| COC(=O)C1=C(C(=O)OC)[C@@H]2N(C)c3ccc(OC)cc3[C@@]23C[C@@H](C(=O)OC)N(C(=O)COCc2ccccc2)C3=N1 | -55% |
| CCOC(=O)c1c(C)n(-c2ccccc2)c2ccc(O)cc12 | 13.8% |
| Cc1c(Cl)c([N+](=O)[O-])nn1CCCC(=O)Nc1ccc(Cl)cc1Cl | -45.1% |
| CCc1ccc(NC(=O)CNS(=O)(=O)c2c(C)noc2C)cc1 | -2.28% |
| COc1ccc2ccccc2c1CN(C)Cc1ccccc1.O=C(O)C(=O)O | -51.7% |
| CCOC(=O)c1ccc(-c2ccc3c(c2)CCC3)nc1C | 12.6% |
| COc1ccc(CCN(C)C(=O)C2CCCN(Cc3ccc(OC)c(OC)c3)C2)cc1OC (stereo not drawn) | 9.21% |
| CCN(CC(=O)NCc1cccnc1)S(=O)(=O)c1ccc(OC)cc1 | -28.3% |
| COc1ccc(C(=O)c2c3ccc([N+](=O)[O-])cc3[n+]([O-])n2CCCC(N)=O)cc1 | -34.6% |
| CCOc1cc(C=O)cc(Br)c1OCC(=O)NCCc1ccccc1 | -81.7% |
| C=CCSc1nc(N(CC)CC)c2sccc2n1 | -12.4% |
| CCc1ccc(N2CC(C(=O)Nc3ccc(C)c(S(=O)(=O)N4CCOCC4)c3)CC2=O)cc1 (stereo not drawn) | -34.6% |
| Cc1cc(C)c(NC(=S)N(CCCN2CCN(C)CC2)Cc2cccs2)c(C)c1 | -43.9% |
| COc1ccccc1N1CCN(C(=O)CCc2c[nH]c3ccccc23)CC1 | 3.69% |
| Cc1ccc(NC(=S)N(CCCN2CCOCC2)Cc2ccccn2)cc1 | -22.8% |
| CCc1ccccc1NC(=O)CCS(=O)(=O)c1ccc(OC)cc1 | 7.48% |
| COC(=O)CCC(=O)OC1(C)C(=O)C2=CN(Cc3ccc(OC)cc3)C(c3ccc(OC)cc3)=CC2=C(Br)C1=O (stereo not drawn) | -58.7% |
| O=C(OCCN1C(=O)c2ccccc2C1=O)c1cc2ccccc2o1 | 1.62% |
| COc1ccc2c(c1)C(=O)Cc1ccccc1O2 | 0.762% |
| CCCCCn1c(SC(C)C(C)=O)nc2c1c(=O)[nH]c(=O)n2C (stereo not drawn) | -92.5% |
| COCCNCCCOc1ccc(C(C)(C)c2ccccc2)cc1.O=C(O)C(=O)O | -29.3% |
| COc1ccc(C(=O)NC2CC2)cc1OC1CCN(C(C)CSC)CC1 (stereo not drawn) | -75.4% |
